Dicer inh – inhibitors of Dicer pre-microRNA processing, primary screen, biochemical, cat-ELCCA, chemiluminescence; Endoribonuclease Dicer (Homo sapiens), Q9UPY3; cat-ELCCA pre-miR-21 Dicer processing; hits give high values; z-score at 25 µM; 47,000 tested, 6% active; in the data active means z-score above about 3, passing the limit was not always enough;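 further: plate controls were vehicle for no effect and no enzyme for full effect; higher signal means more uncleaved substrate so more Dicer inhibition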
Target sequence (Q9UPY3 whole entry, looked up): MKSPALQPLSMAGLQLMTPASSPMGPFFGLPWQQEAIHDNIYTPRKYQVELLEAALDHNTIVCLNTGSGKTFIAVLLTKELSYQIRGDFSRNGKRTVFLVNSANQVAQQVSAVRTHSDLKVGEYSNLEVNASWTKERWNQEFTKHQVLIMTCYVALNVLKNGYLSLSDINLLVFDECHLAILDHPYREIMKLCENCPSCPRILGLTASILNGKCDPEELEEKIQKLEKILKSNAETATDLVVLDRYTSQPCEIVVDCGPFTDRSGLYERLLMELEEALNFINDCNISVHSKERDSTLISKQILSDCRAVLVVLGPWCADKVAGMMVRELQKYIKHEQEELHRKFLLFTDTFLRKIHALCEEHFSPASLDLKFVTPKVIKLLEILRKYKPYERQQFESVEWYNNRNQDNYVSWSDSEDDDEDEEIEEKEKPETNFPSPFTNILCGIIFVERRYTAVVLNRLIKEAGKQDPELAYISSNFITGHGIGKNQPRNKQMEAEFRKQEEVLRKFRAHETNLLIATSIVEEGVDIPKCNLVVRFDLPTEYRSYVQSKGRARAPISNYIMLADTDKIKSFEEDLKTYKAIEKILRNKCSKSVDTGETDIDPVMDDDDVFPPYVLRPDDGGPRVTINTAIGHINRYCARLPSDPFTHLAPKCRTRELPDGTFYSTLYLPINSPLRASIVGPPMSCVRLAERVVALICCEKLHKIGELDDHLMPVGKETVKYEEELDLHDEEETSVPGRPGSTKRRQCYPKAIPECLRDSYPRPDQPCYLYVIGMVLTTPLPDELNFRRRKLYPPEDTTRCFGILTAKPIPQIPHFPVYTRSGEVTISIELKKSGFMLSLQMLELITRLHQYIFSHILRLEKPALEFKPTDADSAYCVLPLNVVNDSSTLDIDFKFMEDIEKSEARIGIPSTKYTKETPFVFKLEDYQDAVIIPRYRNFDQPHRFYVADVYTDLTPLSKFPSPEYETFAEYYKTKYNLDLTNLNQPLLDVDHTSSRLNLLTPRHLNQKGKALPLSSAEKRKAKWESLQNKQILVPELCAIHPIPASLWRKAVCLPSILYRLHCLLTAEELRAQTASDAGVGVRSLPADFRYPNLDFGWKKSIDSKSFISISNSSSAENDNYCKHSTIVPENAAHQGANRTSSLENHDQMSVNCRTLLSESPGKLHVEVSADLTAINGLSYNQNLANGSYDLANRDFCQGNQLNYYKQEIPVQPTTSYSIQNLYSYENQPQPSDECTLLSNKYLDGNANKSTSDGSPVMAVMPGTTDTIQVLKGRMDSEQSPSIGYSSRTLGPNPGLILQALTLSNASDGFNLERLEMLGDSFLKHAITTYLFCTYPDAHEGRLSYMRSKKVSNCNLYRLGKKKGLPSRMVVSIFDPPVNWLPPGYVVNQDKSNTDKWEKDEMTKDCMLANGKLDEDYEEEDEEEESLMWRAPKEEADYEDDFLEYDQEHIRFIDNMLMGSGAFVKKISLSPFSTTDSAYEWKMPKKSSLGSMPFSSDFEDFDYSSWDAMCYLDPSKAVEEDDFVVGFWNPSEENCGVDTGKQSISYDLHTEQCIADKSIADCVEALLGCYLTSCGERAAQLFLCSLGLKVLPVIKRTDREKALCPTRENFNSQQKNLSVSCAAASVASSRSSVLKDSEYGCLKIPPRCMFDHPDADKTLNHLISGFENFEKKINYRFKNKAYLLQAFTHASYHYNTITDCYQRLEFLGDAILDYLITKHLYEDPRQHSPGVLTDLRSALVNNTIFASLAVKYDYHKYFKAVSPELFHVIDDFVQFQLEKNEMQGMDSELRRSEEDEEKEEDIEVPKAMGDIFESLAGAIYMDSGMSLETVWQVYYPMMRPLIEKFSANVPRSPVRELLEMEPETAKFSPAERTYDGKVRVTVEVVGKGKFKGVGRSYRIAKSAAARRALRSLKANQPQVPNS
* = called active by the depositor. Many of the other results were omitted from the sample, so hits are more common in it than they were.

Results for O=C(O)C1C2C=CC3(CN(c4ccccc4)C(=O)C13)O2 (configuration not stated) ?
Dicer inh: 1.47

Results for CN1C(=O)C(O)(CC(=O)c2ccccc2)c2ccccc21 (configuration not stated) ?
Dicer inh: 1.98

Results for CN(C)S(=O)(=O)c1ccc(C(=O)Nc2nc3ccccc3c3nc4ccccc4n23)cc1 ?
Dicer inh: 0.84

How did Cn1cnnc1SCC(=O)Nc1ccc(F)cc1F do in these assays?
Dicer inh: 4.73*

Results for COC(=O)c1ccccc1NC(=S)N(N)CCO ?
Dicer inh: -0.19

How did COc1ccc(C(=O)/C(C#N)=C/c2cc(C#Cc3ccccc3)cs2)cc1 do in these assays?
Dicer inh: -0.72

What do the screens show for `CSc1nnc2c(n1)OC(c1ccc(N(C)C)cc1)Nc1ccccc1-2` (configuration not stated)?
Dicer inh: 23.1

What do the screens show for `O=C(Nc1nc2ccccc2s1)c1cc(Br)ccc1Cl`?
Dicer inh: 0.28

What do the screens show for `N#CC1=C2N=C(N)c3ccccc3N2C2=C(C(=O)CC(c3ccccc3)C2)C1c1cccnc1` (configuration not stated)?
Dicer inh: 1.47

How did Cc1ccc(/C=N/Nc2ncnc3sc(-c4ccccc4)cc23)o1 do in these assays?
Dicer inh: 3.83*

What do the screens show for `N#Cc1nc(-c2ccc(F)cc2)oc1N1CCOCC1`?
Dicer inh: -0.48

What do the screens show for `COCCNC(=O)c1cc2nc3c(c(C(F)(F)F)n2n1)CCc1ccccc1-3`?
Dicer inh: 3.21*

What do the screens show for `CC(c1ccccc1)N1C(=O)CSC1=S` (configuration not stated)?
Dicer inh: -1.49

What do the screens show for `O=C(c1ccccc1Cl)c1nccn1Cc1ccc(Cl)cc1`?
Dicer inh: 0.41

How did CC1=CC(C)(C)N=C(Nc2nc(C)c3cc(C)cc(C)c3n2)N1 do in these assays?
Dicer inh: -0.43

Results for Cc1csc(NC(=O)COCC(=O)O)c1-c1nc2ccccc2s1 ?
Dicer inh: 1.3

How did Cc1ccc(N2C(=O)C3C4C=CC(CC4)C3C2=O)cc1 (configuration not stated) do in these assays?
Dicer inh: -0.11

How did Cc1csc(NS(=O)(=O)c2ccc(Cl)cc2)c1-c1nc2ccccc2s1 do in these assays?
Dicer inh: 4.18*

How did Cn1c2c(c(=O)n(C)c1=O)CN(Cc1ccc(CN3CNc4c(c(=O)n(C)c(=O)n4C)C3)cc1)CN2 do in these assays?
Dicer inh: 3.77*

Results for OCCNc1ncnc2c1sc1nc(-c3ccccc3)c3c(c12)CCCC3 ?
Dicer inh: 0.3

Results for Fc1ccc(CSc2nnnn2-c2cccc(Cl)c2)cc1 ?
Dicer inh: 0.46

Results for COC(=O)c1ccc(C(=O)Nc2c(C(N)=O)oc3ccccc23)cc1 ?
Dicer inh: 3.59*

Results for COc1ccc(O)c(C2=NN3C(C2)c2ccccc2OC3c2ccccc2F)c1 (configuration not stated) ?
Dicer inh: 6.9*

How did O=S(=O)(c1cc(C(F)(F)F)cc(C(F)(F)F)c1)N1CCc2c([nH]c3ccccc23)C1C(F)(F)F (configuration not stated) do in these assays?
Dicer inh: 3.52*

How did O=C(NCc1cccnc1)c1nn2c(C(F)(F)F)cc(-c3ccccc3)nc2c1Cl do in these assays?
Dicer inh: -0.44

Results for CC(C)(C)c1cc2nc(C(F)(F)F)cc(NNC(=O)c3ccccc3)n2n1 ?
Dicer inh: 6.7*

What do the screens show for `O=C1CC(c2ccccc2)CC(=O)N1c1ccc(Oc2ccc(Cl)cc2)cc1`?
Dicer inh: -0.44

What do the screens show for `Cc1ccc(/C(O)=C2\C(=O)C(=O)N(CCCN3CCOCC3)C2c2ccc(Cl)cc2)cc1` (configuration not stated)?
Dicer inh: -0.65

How did CC(C)c1ccc(NC(=S)NN(C)C)cc1 do in these assays?
Dicer inh: 2.93

How did CN(C)/C=C/C(=O)c1ccc(C#Cc2ccccc2)cc1 do in these assays?
Dicer inh: 1.41

Results for CC(C)(C)c1ccc(NC(=O)Oc2ccccc2N2CCOCC2)cc1 ?
Dicer inh: -0.14

What do the screens show for `Cc1ccc(-n2nnnc2SCCOc2ccc(C)c(C)c2)cc1`?
Dicer inh: 9.75*

Results for CCn1c(SCC(=O)c2c[nH]c3ccccc23)nnc1-c1cccs1 ?
Dicer inh: 2.14

Results for Cc1ccc(NC(=O)CC(CC(=O)O)c2ccccc2)nc1 (configuration not stated) ?
Dicer inh: 3.68*

How did O=C1c2ccccc2-c2ccc(C(=O)N3CCOCC3)cc21 do in these assays?
Dicer inh: 4.1*

What do the screens show for `O=C(CSc1nnnn1-c1ccccc1)c1ccccc1`?
Dicer inh: 0.17

How did OC(CNC1CCN(Cc2ccccc2)CC1)COc1ccc2c(c1)OCO2 (configuration not stated) do in these assays?
Dicer inh: -0.56

Results for Cc1onc(-c2ccccc2)c1C(=O)Nc1ccccc1Oc1ccc(Cl)cc1Cl ?
Dicer inh: -0.51

How did Cc1onc(-c2c(Cl)cccc2Cl)c1C(=O)NNc1c(Cl)cc(Cl)cc1Cl do in these assays?
Dicer inh: 4.41

What do the screens show for `FC(F)(F)c1cc(-c2ccc(Br)cc2)nc2ncnn12`?
Dicer inh: -0.18

What do the screens show for `Fc1cccc(Cl)c1Cn1nnc(-c2c(Cl)cccc2Cl)n1`?
Dicer inh: 0.74

Results for c1ccc2c(c1)CCCc1cc(NCCN3CCOCC3)nnc1-2 ?
Dicer inh: 0.37

Results for CN1N=C2c3ccccc3CCC2C1c1ccc(F)cc1 (configuration not stated) ?
Dicer inh: 0.59

What do the screens show for `COc1ccc(Oc2c(C)oc3cc(OC(=O)N4CCOCC4)ccc3c2=O)cc1`?
Dicer inh: 0.19

Results for CCCCOC(=O)c1cc([N+](=O)[O-])cc2c1-c1ccc([N+](=O)[O-])cc1C2=O ?
Dicer inh: 1.19

What do the screens show for `CCc1cc2c(=O)c(-c3nc4ccccc4n3C)coc2c(CN(CC)CC)c1O`?
Dicer inh: 0.32

Results for Cc1noc(C)c1C(=O)Nc1ccc(N2CCOCC2)nc1N1CCOCC1 ?
Dicer inh: -0.49

Results for Nc1ccc(Cl)cc1C(=O)NCc1cccs1 ?
Dicer inh: 21*

Results for O=C(c1ccccc1)N1CCN(C2=NS(=O)(=O)c3ccccc32)CC1 ?
Dicer inh: 7.05

How did Cc1ccc2nc(SCc3nc(-c4ccc(Br)cc4)no3)[nH]c2c1 do in these assays?
Dicer inh: 0.97

How did COC(=O)C1=NOC2C(=O)N(c3ccc(OC)cc3)C(=O)C12 (configuration not stated) do in these assays?
Dicer inh: 1.04

What do the screens show for `Cc1ccnc(-n2c(=S)[nH]c3sc(C)c(C)c3c2=O)c1`?
Dicer inh: 0.49

How did O=C(c1ccc(N2CCOCC2)nc1)N1CCOCC1 do in these assays?
Dicer inh: 0.43

Results for O=C(Oc1c(Br)cc(C(F)(F)F)cc1[N+](=O)[O-])c1ccccc1Cl ?
Dicer inh: -0.27

What do the screens show for `Cc1ccc(S(=O)(=O)Oc2ccc(Oc3ccccc3)cc2)cc1`?
Dicer inh: -0.48

How did Nc1cc(=O)[nH]c(SCc2ccc(Cl)cc2Cl)n1 do in these assays?
Dicer inh: -0.88

How did CC1CC(=O)C2=C(C1)Nc1ncnn1C2c1ccccc1 (configuration not stated) do in these assays?
Dicer inh: 4.57*

How did CC(C)(C)S(=O)(=O)/C(C#N)=C/N1CCOCC1 do in these assays?
Dicer inh: -0.8

Assay outcomes deposited in PubChem by Center for Chemical Genomics, University of Michigan.
